Bioassay records as filed in PubChem.
An excerpt weighted towards active compounds, which were near 9% of everything screened.
12-LOX inh: ALOX12 (human) lipoxygenase inhibition; P18054; 580,000 compounds, 1.1% hits; Potency, µM (doses to about 108 µM), without a hit: at the top dose activity change, negative = inhibition, actives largely listed as inhibitors; purified 12hLO, xylenol orange hydroperoxide absorbance; note: % is set by controls: 0 for no effect and ±100 for the full control effect
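Purified human 12hLO (150 nM final) in 25 mM Hepes, 0.01% Triton X-100, pH 7.0 was preincubated 15 min at room temperature with compound. Then 40 uM arachidonic acid was added, 30 min. Hydroperoxide was read by Fe-XO absorbance ratio 573/405 nm.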
PLK1 PBD block: blocks phosphopeptide binding to human PLK1 polo-box domain. AID 720504. Potency, µM, without a hit: max response, negative = inhibition, hits mostly inhibitors. Plk1 PBD binding of FITC phosphopeptide, fluorescence polarization. 360,000 compounds, 2.8% hits; note: series mostly up to about 57 µM; % is set by controls: 0 for no effect and ±100 for the full control effect; nearly all actives have a fitted effect of over 65% in size
JMJD2A Tudor inh: JMJD2A Tudor domain (human) inhibition. O75164. AlphaScreen JMJD2A-Tudor / H3K4me3 peptide binding. Potency, µM (series often up to 114 µM), without a hit: at the highest dose activity change, negative = inhibition, hits mostly inhibitors. 390,000 compounds, 4.4% hits; note: % is set by controls: 0 for no effect and ±100 for the full control effect; nearly all actives have a fitted effect of over 50% in size
G9a inh: G9a (human) methyltransferase inhibition | Q96KQ7 | G9a H3K9 monomethylation, AlphaScreen, 2 h | Potency, µM (titrated, usually from 102 µM), for the others: top-dose activity, negative = inhibition, most hits filed as inhibitors | 350,000 compounds, 8.8% hits; note: % is set by controls: 0 for no effect and ±100 for the full control effect; nearly all actives have a fitted effect of over 75% in size
Target sequence (Q96KQ7 913-1193 limits assumed): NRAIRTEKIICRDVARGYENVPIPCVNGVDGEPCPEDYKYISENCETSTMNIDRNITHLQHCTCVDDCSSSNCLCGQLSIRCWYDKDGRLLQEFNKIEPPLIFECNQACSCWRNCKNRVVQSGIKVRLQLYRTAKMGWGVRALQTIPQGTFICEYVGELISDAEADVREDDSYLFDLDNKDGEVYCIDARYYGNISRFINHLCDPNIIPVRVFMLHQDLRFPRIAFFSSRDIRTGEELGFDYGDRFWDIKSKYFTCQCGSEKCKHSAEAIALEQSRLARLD
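Quantitative HTS format: methyltransferase activity on a biotin-tagged H3K9 peptide is measured by AlphaScreen, using a rabbit anti-monomethyl-H3K9 antibody with streptavidin donor and anti-IgG acceptor beads. Final levels are 20 nM enzyme, 500 nM peptide, 20 uM SAM; 2 h RT.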
HP1b binding inh: HP1-beta chromodomain-methylated histone interaction inhibition. 390,000 compounds, 0.56% hits. Potency, µM (doses to about 114 µM), without a hit: at the top dose activity change, negative = inhibition, most hits filed as inhibitors. AlphaScreen HP1-beta / biotin-H3K9me3 peptide binding; note: nearly all actives have a fitted effect of over 70% in size
Target sequence (P83916 whole entry, looked up): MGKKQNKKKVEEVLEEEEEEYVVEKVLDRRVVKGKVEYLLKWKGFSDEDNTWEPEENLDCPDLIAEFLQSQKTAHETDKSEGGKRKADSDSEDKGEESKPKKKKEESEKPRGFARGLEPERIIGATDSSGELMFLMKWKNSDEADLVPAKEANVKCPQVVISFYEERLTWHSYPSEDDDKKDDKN
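HP1-beta protein (50 nM final) preincubated 30 min at room temperature with biotinylated H3(1-18)K9me3 peptide (50 nM) in PBS pH 7.4, 0.01% Tween-20, then compound added for 30 min. AlphaScreen streptavidin donor/nickel chelate acceptor beads (10 ug/mL final), 30 min dark, luminescence read.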
BAZ2B inh: inhibitors of human BAZ2B bromodomain; AID 504333; Q9UIF8; 360,000 compounds, 4.4% hits; AlphaScreen BAZ2B-H3K14Ac peptide displacement; Potency, µM (doses to about 114 µM), inactives show at the highest dose activity change, negative = inhibition, actives largely listed as inhibitors; note: % is set by controls: 0 for no effect and ±100 for the full control effect; nearly all actives have a fitted effect of over 60% in size
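In this displacement format the biotinylated H3(5-23) peptide acetylated at Lys14 serves as ligand at 50 nM, with BAZ2B at 50 nM in PBS pH 7.4 containing 0.01% Tween-20. Donor and acceptor beads are 10 ug/mL final.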
* hit, by the source's call; ? = inconclusive; . = no result shown; ! = not active in a repeat; [ ] = dose if it differs, or a comment. Calls come from the whole dose curve; as a rule, active = well fitted curve in the direction sought with a large enough effect; inconclusive = small, poorly fitted or top-dose-only effect, or another doubt; inactive = no such curve, though single readings can be large; an effect the other way counts as inactive or inconclusive. Potency is the fitted concentration of half-maximal effect.

SMILES	12-LOX inh	PLK1 PBD block	JMJD2A Tudor inh	G9a inh	HP1b binding inh	BAZ2B inh
O=C1CNC(=S)N1CCc1ccc(O)c(O)c1	?	-3%	?	10µM*	-1%	-1%
CCCCN(C)C(=O)c1cc2cc3ccc(OC)cc3nc2s1	18%	-5%	3%[57.1 µM]	3%[59 µM]	52%	2%
CCCC(=O)NC(=S)c1c(C)n(C)n(-c2ccccc2)c1=O	?	-18%	-19%	45µM*	23%	-4%
CCC1C(C#N)=C(SCC(N)=O)NC2=C1C(=O)CC(C)(C)C2 (stereo not given)	85%	27µM*	71µM*	40µM*	-6%	1%
O=C(CN1CCc2ccccc2C1)Nc1cccc(S(=O)(=O)N2CCCC2)c1	-16%	2%	?	4µM*	?	.
COc1ccc(F)cc1C(=O)C1CCCN(Cc2ccc(Oc3ncccn3)cc2)C1 (stereo not given)	2%	-9%	-20%	7%	5%	-13%
O=C(O)c1c2c(nc3ccc(S(=O)(=O)N4CCC(C(=O)NCc5ccccc5)CC4)cc13)CCCC2	-58%	-12%	.	.	.	.
CC(C)CCn1c(N2CCN(c3cccc(Cl)c3)CC2)nc2c1c(=O)[nH]c(=O)n2C	0%	-27%	-34%	0%[59 µM]	7%	0%
C/C(=N\NC(=S)NCCc1ccccc1)c1cccc(Br)c1	45µM*	2%	-22%	-37%	-14%	40µM*
CCN(Cc1ccncc1)C(=O)c1coc(COc2cccc(C(F)(F)F)c2)n1	66%	.	.	.	.	.
Oc1c(CN2CCCCC2)cc(Br)c2cccnc12	5.6µM*	?	22µM*	?	26%	28µM*
Cc1ccc(S(=O)(=O)N(CC(=O)NCc2ccco2)C2CCCCC2)cc1	?	-10%	-23%	?	9%	-34%
CC(C)Cn1c(SCC(=O)N2CCc3ccccc3C2)nc(O)cc1=O	6%	-7%	-20%	.	29%	.
COC(=O)[C@@]12CCCCN1[C@H](c1ccc(-c3ccc(F)cc3)cc1)[C@H]1C(=O)N(C)C(=O)[C@H]12	-5%	6%	-13%	.	27%	.
CN(C)C(=O)c1ccc(CNC(=O)C2CCCC2)cc1	34%	.	.	.	.	.
CC1CC(=O)N(c2ccc(C(C)C)cc2)C(=O)C1	7%	-13%	-6%	.	36%	23%
Cc1ccccc1CC(=O)Nc1cccc2ncccc12	38%	.	.	.	.	.
CCN1CCN(c2ccc([N+](=O)[O-])c(Sc3nc4ccccc4[nH]3)c2)CC1	-1%	-13%	-34%	32µM*	?	-27%
COc1cccc(N2C(=O)CC(N3CCN(c4ccc([N+](=O)[O-])cc4)CC3)C2=O)c1 (stereo not given)	-25%	-13%	-24%	?	10%	-11%
Cc1nccn1CC(O)COc1ccccc1 (stereo not given)	0%	0%	-4%	6%[59 µM]	17%	4%
O=C(O)CCNc1c(-c2ccc(F)cc2)nc2cnccn12	35µM*	.	.	.	.	.
CN(Cc1ccccc1)C(=O)C1CCN(S(=O)(=O)c2ccc3nc4c(c(C(=O)O)c3c2)CCCC4)CC1	-30%	?	-32%	?	4%[57 µM]	50µM*
COc1ccc(-c2csc3nc(-c4cccnc4)nc(Cl)c23)cc1OC	-21%	27µM*	-21%	?	23%	-3%
CCOC(=O)C1CCN(c2cc3c(cc2NC(=O)c2ccc(F)cc2)n(C)c(=O)n3C)CC1	1%	-2%	-29%	10%[0.0925 µM]	36%	?
C=CCN1CCc2c(cc(O)c(O)c2Cl)C(c2ccccc2)C1 (stereo not given)	?	-4%	?	7.1µM*!	20%	?
SMILES	12-LOX inh	PLK1 PBD block	JMJD2A Tudor inh	G9a inh	HP1b binding inh	BAZ2B inh
C=CCn1c(Cc2cccs2)nnc1SCC(=O)Nc1cc(OC)cc(OC)c1	-23%	-3%	-15%	0%	25%	7%
O=[N+]([O-])c1ccc(Cl)cc1NCc1cccnc1	-8%	-6%	-25%	.	?	.
Clc1cc2cccnc2c2ncccc12	?	-2%	-7%	?	22%	3.5µM*
COc1ccccc1CCNC(=O)C1CCC(=O)N(Cc2cccc(F)c2)C1 (stereo not given)	-3%	30µM*	?	2%[12.7 µM]	15%	6%
COC(=O)c1ccc(COC(=O)c2cc(OC)ccc2Br)cc1	-9%	.	.	.	.	.
COC(=O)c1sccc1-c1ccc(C(N)=O)o1	.	.	.	50µM*	.	?
Cc1cc(=O)c2c(O)c(O)ccc2o1	?	-3%	3.2µM*	1.8µM*	7%	?
Cc1cc(C)cc(SCc2noc(C(=O)NCCN(C)C)c2C(=O)NCCN(C)C)c1	-1%	-3%	?	.	2%	.
Oc1ccc(/C=N/N2CCCCC2)c(O)c1	-8%	-1%	-30%	7%[2.33 µM]	-11%	?
NCc1cccc(-c2ccc(O)cc2)c1	1%[12.5 µM]	.	.	.	.	.
O=C(Nc1nc(-c2ccco2)c(-c2ccco2)s1)C1CCC1	11µM*	-23%	40µM*	?	50µM*	32µM*
Cc1ccc2nc(C(NC(=O)C3CCN(CC(N)=O)CC3)C(C)C)[nH]c2c1 (stereo not given)	123%	.	.	.	.	.
O=S(=O)(N/N=C/c1ccc(N2CCOCC2)cc1)c1ccccc1	0%	-1%	-21%	45µM*	4%	5%
COc1ccc(/C=C(/C#N)C(=O)c2c(Cl)cccc2Cl)cc1	6.3µM*	.	.	.	.	.
CCCCn1c(N)c(N(CCOC)C(=O)CSCc2ccc(Cl)c(Cl)c2)c(=O)[nH]c1=O	?	-19%	-8%	56µM*	6%	1%
C/C(=N\NC(=O)c1nnn(-c2nonc2N)c1CN1CCC(C)CC1)c1cccc(Br)c1	14%	-4%	-30%	-23%	63%	-14%
Nc1cc(=O)[nH]c(SCc2ccccc2)n1	-19%	-17%	.	.	.	.
O=C(CCCl)Nc1nc2c(s1)CCc1ccccc1-2	24%	-11%	-32%	50µM*	-14%	-29%
CC1=CC(C)(C)Nc2ccc(OC(=O)CN3C(=O)CCC3=O)cc21	-14%	-6%	-6%	9%[12.7 µM]	14%	-5%
CCOc1c(Br)cc(C(N)=O)cc1OC	-14%	?	56µM*	-2%	-18%	-11%
COC(=O)c1sc(NC(=O)CC(C)C)c(C(=O)OC)c1C	0%	2%	-1%	19%	28%	-3%
O=C(NCc1ccco1)c1csc(Nc2ccccc2Cl)n1	?	-13%	-35%	32µM*	1%	?
Cc1cc(OC(=O)c2ccccc2[N+](=O)[O-])c([N+](=O)[O-])c(=O)[nH]1	?	-11%	-21%	?	32%	?
